Peg3 promoter = inhibitors of Peg3 promoter; inhibition, % at 20 µM; AID 588405; actives 1.7% (n = 360,000); HeLa PEG-Prom luciferase reporter, luminescence, overnight;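 active means inhibition of at least 50% at 20 µM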
TROY NFkB inh = TROY signaling inhibition; Q293 LMP1-TROYcd NF-kB luciferase reporter, 4 h; actives 0.98% (n = 360,000); AID 1347056; inhibition, % at 10 µM;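 active means compounds whose plate-normalised and pattern-corrected inhibition of the luciferase reporter signal at the single screening dose is 50% or more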
CF NFkB block = inhibitors of cystic fibrosis induced NF-kB; KKLEB NF-kB-GFP reporter, PAF-induced, GFP fluorescence overnight; inhibition, % at 5 µM; actives 0.86% (n = 360,000);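 active means at least 50% inhibition at 5 µM, scaled per plate between neutral and stimulator controls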;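 further: PAF is a Pseudomonas aeruginosa culture filtrate used as stimulus; plate controls were PAF-stimulated DMSO wells for no effect and unstimulated DMSO wells for full effect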
KKLEB tox = CF airway cell cytotoxicity counter-screen; actives 0.36% (n = 360,000); activity change (cytotoxicity), % at 5 µM; KKLEB CF airway cells viability, ATPlite luminescence, overnight; stronger effect = lower value; cells stimulated with P. aeruginosa culture filtrate; AID 602141;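 active means corrected activity change at or below -50% at 5 µM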
HIF-2a inh = HIF-2a inhibition; 786-0 RCC cells HIF-2a reporter, luciferase luminescence, overnight; inhibition, % at 18.8 µM; actives 0.72% (n = 360,000); AID 624352;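 active means inhibition of the luminescence signal of 40% or more relative to plate controls, in a single-dose primary screen at 18.75 µM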
TWEAK Fn14 block = TWEAK-Fn14 signaling inhibition. actives 2% (n = 360,000). TWEAK-stimulated Fn14 reporter cells, luciferase luminescence, 8 h. inhibition, % at 10 µM; in the data active means inhibition above about 50%
Starred values were filed as active, the others as inactive. Hits are enriched below; roughly 4% of the tested compounds scored in any of these assays.

Results for COc1ccc(C(=O)NC(=S)NNC(=O)c2ccccc2C)cc1 ?
Peg3 promoter: -19; TROY NFkB inh: -54; CF NFkB block: -14; KKLEB tox: 8; HIF-2a inh: -54; TWEAK Fn14 block: -27

How did CCOC(=O)N(C)C[C@H]1OCc2cnnn2CCCC(=O)N([C@H](C)CO)C[C@H]1C do in these assays?
Peg3 promoter: -9; TROY NFkB inh: 7; CF NFkB block: 3; KKLEB tox: 1; HIF-2a inh: -5; TWEAK Fn14 block: 3

What do the screens show for `O=C(Nc1cccc2c1CCCC2)c1cc([N+](=O)[O-])ccc1Cl`?
Peg3 promoter: 44; TROY NFkB inh: -12; CF NFkB block: -17; KKLEB tox: -24; HIF-2a inh: -16; TWEAK Fn14 block: 51*

How did Cc1ccc2nsnc2c1NC(=O)c1ccc(-c2cc(Cl)ccc2Cl)o1 do in these assays?
Peg3 promoter: 101*; TROY NFkB inh: 18; CF NFkB block: 10; KKLEB tox: -4; HIF-2a inh: 31; TWEAK Fn14 block: -11

How did NC(=S)c1cc2ccc(O)cc2oc1=O do in these assays?
Peg3 promoter: 11; TROY NFkB inh: 13; CF NFkB block: -24; KKLEB tox: -2; HIF-2a inh: 12; TWEAK Fn14 block: -2

How did CCNC(=O)c1cc2c(=O)n3cccc(C)c3nc2n(CCc2ccccc2)c1=N do in these assays?
Peg3 promoter: 8; TROY NFkB inh: -44; CF NFkB block: -61; KKLEB tox: -9; HIF-2a inh: 14; TWEAK Fn14 block: -94

Results for Cc1ccc(S(=O)(=O)c2cc3ccccc3oc2=Nc2ccc3c(c2)OCCO3)cc1 ?
Peg3 promoter: 12; TROY NFkB inh: 13; CF NFkB block: 23; KKLEB tox: -20; HIF-2a inh: 12; TWEAK Fn14 block: 81*

How did O=C(Nc1ccccn1)C(=O)Nc1ccccn1 do in these assays?
Peg3 promoter: -175; TROY NFkB inh: 29; CF NFkB block: -4; KKLEB tox: 10; HIF-2a inh: -218; TWEAK Fn14 block: 51*

How did COc1cc(SC)ccc1C(=O)Nc1ccccn1 do in these assays?
Peg3 promoter: -167; TROY NFkB inh: -7; CF NFkB block: -4; KKLEB tox: -40; HIF-2a inh: -169; TWEAK Fn14 block: 56*

What do the screens show for `Cc1cccc(-c2nc(S(=O)(=O)c3ccc(F)cc3)c(NCCCN3CCOCC3)o2)c1`?
Peg3 promoter: 22; TROY NFkB inh: -12; CF NFkB block: 23; KKLEB tox: -4; HIF-2a inh: 7; TWEAK Fn14 block: 78*

How did CCc1ccc2[nH]c(=O)c(CN(CCCN3CCOCC3)C(=O)Nc3ccccc3)cc2c1 do in these assays?
Peg3 promoter: 13; TROY NFkB inh: 62*; CF NFkB block: -8; KKLEB tox: 5; HIF-2a inh: -1; TWEAK Fn14 block: 18

What do the screens show for `COc1ccc(N2CCc3c(C)nc4c(OC)cc(OC)cc4c32)c(OC)c1`?
Peg3 promoter: 14; TROY NFkB inh: 7; CF NFkB block: -6; KKLEB tox: 2; HIF-2a inh: 16; TWEAK Fn14 block: -45

How did O=C(/C=C/c1ccccc1[N+](=O)[O-])Nc1cc(S(=O)(=O)N2CCOCC2)ccc1N1CCOCC1 do in these assays?
Peg3 promoter: 23; TROY NFkB inh: 12; CF NFkB block: -6; KKLEB tox: 10; HIF-2a inh: 18; TWEAK Fn14 block: -13

How did CCN1CCN(c2ccc(S(=O)(=O)N3CCCCC3)cc2NC(=O)/C=C/c2ccc(F)cc2)CC1 do in these assays?
Peg3 promoter: 18; TROY NFkB inh: 3; CF NFkB block: 6; KKLEB tox: -12; HIF-2a inh: 4; TWEAK Fn14 block: -1

What do the screens show for `CCOC(=O)c1nc(C)nc(Sc2n[nH]c(-c3cc(C(F)(F)F)cc(C(F)(F)F)c3)n2)c1C`?
Peg3 promoter: 3; TROY NFkB inh: 59*; CF NFkB block: 3; KKLEB tox: -9; HIF-2a inh: 11; TWEAK Fn14 block: -41

What do the screens show for `CCOC(=O)c1ccc(Nc2sc(C(=O)c3cccc([N+](=O)[O-])c3)c(N)c2C#N)cc1`?
Peg3 promoter: 52*; TROY NFkB inh: -67; CF NFkB block: -5; KKLEB tox: -8; HIF-2a inh: 4; TWEAK Fn14 block: 8

What do the screens show for `Cc1[nH]n(-c2ccccc2)c(=O)c1N=Nc1ccc(C(=O)O)cc1`?
Peg3 promoter: -41; TROY NFkB inh: -27; CF NFkB block: 7; KKLEB tox: -24; HIF-2a inh: -74; TWEAK Fn14 block: -8

Results for Cc1cc(C)n(S(=O)(=O)c2ccc(Cl)cc2)n1 ?
Peg3 promoter: 8; TROY NFkB inh: 0; CF NFkB block: -9; KKLEB tox: 16; HIF-2a inh: 26; TWEAK Fn14 block: 7

How did Cc1ccc(NC(=O)CCC(=O)N2CCC(C)CC2)c([N+](=O)[O-])c1 do in these assays?
Peg3 promoter: 6; TROY NFkB inh: -31; CF NFkB block: 11; KKLEB tox: 0; HIF-2a inh: 10; TWEAK Fn14 block: 20

How did NS(=O)(=O)c1ccc(CCNc2ccn3nc(-c4ccc(OCCN5CCOCC5)cc4)cc3n2)cc1 do in these assays?
Peg3 promoter: 32; TROY NFkB inh: -7; CF NFkB block: 13; KKLEB tox: -7; HIF-2a inh: -7; TWEAK Fn14 block: 12

How did COc1cccc(-c2cc(C(=O)N3CCc4ccccc4C3)[nH]n2)c1 do in these assays?
Peg3 promoter: -178; TROY NFkB inh: -13; CF NFkB block: -11; KKLEB tox: -7; HIF-2a inh: -237; TWEAK Fn14 block: -1

Results for Cc1cc(NC(=O)C2CC(=O)N(c3ccccc3C)C2)no1 (stereo not given) ?
Peg3 promoter: 6; TROY NFkB inh: -7; CF NFkB block: -6; KKLEB tox: -1; HIF-2a inh: 7; TWEAK Fn14 block: 83*

Results for O=C(Nc1ccc2c(c1)OCO2)c1cc(-c2cccc(O)c2)on1 ?
Peg3 promoter: -326; TROY NFkB inh: -82; CF NFkB block: -43; KKLEB tox: 8; HIF-2a inh: -337; TWEAK Fn14 block: 10

How did COc1cc(C(C)=O)ccc1OCC(O)CN1CCN(c2ccccn2)CC1 (stereo not given) do in these assays?
Peg3 promoter: 6; TROY NFkB inh: -8; CF NFkB block: -13; KKLEB tox: 5; HIF-2a inh: 9; TWEAK Fn14 block: 108*

Results for Cc1ccc(NC(=O)c2cc(S(=O)(=O)N3CCc4ccccc43)cn2C)cc1C ?
Peg3 promoter: 52*; TROY NFkB inh: 9; CF NFkB block: 36; KKLEB tox: -20; HIF-2a inh: 25; TWEAK Fn14 block: 34

How did O=C1OC2(c3ccccc31)c1ccccc1-c1ccccc12 do in these assays?
Peg3 promoter: 32; TROY NFkB inh: -11; CF NFkB block: 17; KKLEB tox: -14; HIF-2a inh: 4; TWEAK Fn14 block: 33

Screens (PubChem BioAssay)
